Results on 19 compounds are retold here after ChEMBL document CHEMBL3988442, “University of Dundee, Small-Polar-MMV Screening Library” (2021).

The target of assay [1] is T1, Aspartate--tRNA(Asp/Asn) ligase (Mycobacterium tuberculosis (strain ATCC 25618 / H37Rv)) (UniProt P9WFW3). Further: in the data most compounds retested in dose-response had high values.
T1 sequence (whole entry): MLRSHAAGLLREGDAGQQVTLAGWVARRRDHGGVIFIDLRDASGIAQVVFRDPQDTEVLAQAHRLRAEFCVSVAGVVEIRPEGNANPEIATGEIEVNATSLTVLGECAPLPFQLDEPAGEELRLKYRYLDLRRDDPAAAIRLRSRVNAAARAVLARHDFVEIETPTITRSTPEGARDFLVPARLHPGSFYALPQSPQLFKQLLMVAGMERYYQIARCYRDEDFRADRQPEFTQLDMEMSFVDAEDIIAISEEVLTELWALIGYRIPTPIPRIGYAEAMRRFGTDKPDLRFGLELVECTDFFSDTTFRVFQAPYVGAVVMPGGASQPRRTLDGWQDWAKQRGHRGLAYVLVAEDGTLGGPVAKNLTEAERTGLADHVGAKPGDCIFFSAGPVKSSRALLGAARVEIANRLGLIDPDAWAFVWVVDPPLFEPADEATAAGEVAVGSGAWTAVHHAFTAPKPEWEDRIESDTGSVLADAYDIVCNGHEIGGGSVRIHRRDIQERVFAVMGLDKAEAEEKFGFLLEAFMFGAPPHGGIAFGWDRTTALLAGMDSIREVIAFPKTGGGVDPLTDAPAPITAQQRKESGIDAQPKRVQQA
The assay is described as follows: Assay for Asp RNA synthetase-1 from Mycobacterium tuberculosis. It is filed as functional. On the set-up: scale not given: direction of the effect not stated beside the values. The following applies: 30 µM.

Assay [2] addresses Shiga toxin 2 (Escherichia coli O157:H7) (UniProt P09385+P09386). The assay is described as follows: E. coli 0.157:H7 Shiga Toxin SOP - stx2 screening assay. Type of assay: functional. On the set-up: scale not given: direction of the effect not stated beside the values. The following applies: 30 µM.

`O=S(=O)(c1ccccc1Cl)N1CCc2nc(C3CCNCC3)ncc2C1`: the Percent Effect in assay [1] is -6.28%; in assay [2], -9.83%.

Take `CC(=O)N1C[C@@H](c2ccsc2)[C@@H]2CN(Cc3cccc(Cl)c3)CC[C@@H]21`: the Percent Effect in assay [1] is -0.368%; in assay [2] it was -9.53%.

As for `CCC(=O)N1CCN(C(=O)CCn2cccn2)CC1`, the Percent Effect in assay [1] is -2.56%; in assay [2] it was -8.34%.

Consider `CS(=O)(=O)N1CCC(c2nnc3ccc(C(=O)N4CCCC4)cn23)C1` (stereo not drawn), for which the Percent Effect was 2% in assay [1] and -10.4% in assay [2].

`CC(C)c1cc(NC(=O)CN2CCNC(=O)C2)on1`: the Percent Effect in assay [1] is 2.59%; in assay [2], -3.5%.

For the compound `Cn1ccc(C(=O)NCc2ccc(N3CCCC3)nc2)cc1=O`, the Percent Effect in assay [1] was 0.0735%; in assay [2] it was -33.5%.

In the case of `Cc1csc2ncc(-c3ccnc(N4CCN(C)CC4)n3)c(=O)n12`, the Percent Effect in assay [1] is 1.78%; in assay [2], -20.6%.

With `CC(C)c1nc(N2CC(N3CCCCC3C)C2)c2cnn(C)c2n1` (stereo not drawn), the Percent Effect was -2.71% in assay [1] and -37.8% in assay [2].

Turning to `CCn1cc(C(=O)NC2CCN(S(C)(=O)=O)CC2)c2ccccc21`, the Percent Effect was -0.607% in assay [1] and -0.257% in assay [2].

Regarding `Cc1ccc(-c2nc(CNC3CCc4ncnn4C3)co2)c(C)c1` (stereo not drawn), the Percent Effect in assay [1] was -9.8%; in assay [2], -22%.

For the compound `FC(F)(F)C1CCc2nnc(CNCc3ccsc3)n2C1` (stereo not drawn), the Percent Effect is -0.0705% in assay [1] and 3.92% in assay [2].

Consider `CN(C)c1ccc(CNC(=O)c2ccc(Cl)cc2F)cc1`, for which the Percent Effect in assay [1] is -7.82%; in assay [2], 0.494%.

Take `Nc1nc(C2CCN(C(=O)c3cncs3)CC2)cs1`: the Percent Effect in assay [1] is -0.134%; in assay [2], -3.12%.

Turning to `Cc1ccc(CNC(c2ccccc2)c2nccn2C)cc1C` (stereo not drawn), the figures for the Percent Effect in assay [1] and in assay [2] were 1.11% and 14.8%, respectively.

Take `CC(C)(C)OC(=O)CNC(=O)CCc1nnc(-c2ccsc2)o1`: the results for the Percent Effect in assay [1] and in assay [2] were 8.92% and -21.2%, respectively.

In the case of `CN(C)C(=O)N1CCc2c(CNc3ncccn3)cncc2C1`, the Percent Effect in assay [1] was 0.757%; in assay [2], -10.5%.

As for `c1ccc(-n2nnnc2CN2CCCC(Cn3cncn3)C2)cc1` (stereo not drawn), the results for the Percent Effect in assay [1] and in assay [2] were 2.98% and 6.15%, respectively.

In the case of `CC1(C)CC(N2Cc3nc(N4CCOCC4)ncc3C2=O)CC(C)(C)N1`, the results for the Percent Effect in assay [1] and in assay [2] were -4.82% and -59.4%, respectively.

With `O=C(Cc1ccsc1)N1CCC(n2nc(-c3ccco3)ccc2=O)CC1`, the Percent Effect in assay [1] is -0.938%; in assay [2] it was 18.8%.
